SKKanGAS inh = blocks kanamycin growth of S. pyogenes SKKanGAS strain | BacTiter-Glo, 6 h | inhibition, % at 7.5 µM | 300,000 compounds, 1.3% hits | AID 1662;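 active = mean replicate score, as percent of positive control median, at least 50; inconclusive = mean below 50 but one replicate at or above 50; inactive = mean and every replicate below 50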;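 note: strain carries kanamycin resistance gene driven by streptokinase promoter and grows in 40 µg/ml kanamycin; loss of luminescence reflects streptokinase promoter inhibition or plain growth inhibition; 0% = median of DMSO wells and 100% = positive control at its reference dose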
TIM10 inh = TIM10 yeast growth inhibition; S. cerevisiae TIM10 strain growth, BacTiter-Glo luminescence, 24 h; inhibition, % at 10 µM; 330,000 compounds, 1.4% hits;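 active = inhibition of 40% or more at the single tested concentration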;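 note: wild-type TIM10 isogenic control strain grown at permissive 25 °C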
NALP3 yeast inh = blocks the NALP3 inflammasome reconstituted in yeast. AID 2825. inhibition, % at 10 µM. Yeast reconstituted NLRP3/ASC/caspase-1, beta-gal luminescence, 24 h. 330,000 compounds, 0.39% hits;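 active = inhibition of 50% or more; inactive = inhibition below 50%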;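 note: plate controls were induced DMSO wells for no effect and uninduced yeast grown without galactose for full effect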
tim23-1 inh = inhibits growth of tim23-1 mutant yeast; S. cerevisiae tim23-1 growth, BacTiter-Glo luminescence, 24 h; AID 463212; 330,000 compounds, 1.3% hits; inhibition, % at 20 µM;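 active = growth inhibition of the mutant yeast at or above 50%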;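 note: temperature-sensitive mutant grown at 25 °C; plate controls were DMSO-treated mutant yeast for no effect and medium wells lacking yeast for full effect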
PfHsp90 yeast 2 = inhibits growth of yeast expressing Plasmodium falciparum Hsp90; AID 504621; inhibition, % at 9.4 µM; 310,000 compounds, 0.32% hits; S. cerevisiae expressing PfHsp90, BacTiter-Glo ATP, 48 h; yeast lacking PDR1 and PDR3 efflux regulators;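 active = every replicate shows inhibition above about 80%, whatever the replicate mean, limit read from the data; inconclusive = mean inhibition reaches the set limit but some replicate falls short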;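 note: 0% = DMSO neutral controls and 100% = 20 µM radicicol positive controls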
tim10-1 inh = growth inhibitors of tim10-1 mutant yeast. 330,000 compounds, 2.2% hits. S. cerevisiae tim10-1 ts strain growth, BacTiter-Glo, 24 h. inhibition, % at 20 µM;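 active = inhibition of at least 40%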;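 note: mutant grown at 25 °C; 0% = DMSO wells with yeast and 100% = wells holding no yeast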
tim10 confirm = confirmation of TIM10 yeast growth inhibitors; shares compounds with TIM10 inh; S. cerevisiae tim10 strain growth, BacTiter-Glo luminescence, 24 h; inhibition, % at 10 µM; 4,600 compounds, 63% hits;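 active = inhibition of yeast growth at or above a set limit in either of two replicates at 10 µM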;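 note: this counterscreen used the strain with wild-type TIM10; 0% = yeast with DMSO and 100% = medium wells lacking yeast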
tim23-1 conf = tim23-1 yeast growth inhibition, confirmed; shares compounds with tim23-1 inh; S. cerevisiae tim23-1 growth, BacTiter-Glo luminescence, 24 h; inhibition, % at 20 µM; 4,400 compounds, 83% hits;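 active = inhibition above about 39% in either of two replicate wells at 20 µM, limit read from the data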;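 note: temperature-sensitive tim23-1 mutant grown at 25 °C; 0% = DMSO wells with yeast and 100% = medium wells without yeast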
* = called active by the depositor; ? = inconclusive; · = no result given. Only some compounds are listed: those with a hit (about 4.6% of all), similar ones and a draw of the others.

SMILES	SKKanGAS inh	TIM10 inh	NALP3 yeast inh	tim23-1 inh	PfHsp90 yeast 2	tim10-1 inh	tim10 confirm	tim23-1 conf
O=S(=O)(NC1=NCCCCC1)c1ccc2ccccc2c1	-4	7	-1	14	-15	11	·	·
COc1ccc2c(C)c(C(=O)NCC(C)O)oc2c1OC (stereo unspecified)	-11	1	4	18	-7	-2	·	·
O=C1/C(=C/c2ccc(Br)cc2)Oc2cc(O)ccc21	5	29	15	56*	-10	19	·	51*
Cc1cc(C)nc(SCc2ccc(C(=O)N/N=C/c3cccc(O)c3O)cc2)n1	8	56*	9	60*	53	26	47*	56*
CCc1ccccc1NC(=O)C1COc2ccccc2O1 (stereo unspecified)	3	-4	27	5	7	2	·	·
O=C(Nc1ccc2oc(-c3ccccc3F)nc2c1)c1ccc2c(c1)OCCO2	21	46*	20	60*	14	39	36*	70*
CCOc1ccc2cc(C#N)c(SCC(=O)N3CCC(C)CC3)nc2c1	-2	59*	9	52*	·	36	14	50*
COc1cccc2cc(C(=O)NCCc3ccccc3)oc12	1	50*	38	62*	-11	32	37*	77*
O=C(CCc1ccc(S(=O)(=O)N2CCOCC2)cc1)N1CCc2ccccc2C1	1	15	13	20	-9	20	·	·
O=C(NCC1CCCO1)c1cc2ccccc2oc1=O (stereo unspecified)	5	95*	-15	6	-7	6	-6	·
O=C(N/N=C/c1ccc2c(c1)OCO2)c1cccs1	5	57*	21	50	-20	28	48*	·
O=C(c1ccco1)N1CCN(c2c([N+](=O)[O-])nn(-c3ccc(Cl)cc3)[n+]2[O-])CC1	-1	11	3	29	-3	17	·	·
Cc1ccc2nc(N(CCCN(C)C)C(=O)c3cc(-c4cccs4)nc4ccccc34)sc2c1	18	41*	31	60*	-42	40	42*	31
CCOC(=O)CN(c1ccccc1C)S(=O)(=O)c1ccc(Cl)cc1	9	2	-36	15	-10	23	·	·
O=C1CCSc2c1ccc1ccccc21	·	·	·	·	-23	·	·	·
O=C(Oc1ccc2c3c(c(=O)oc2c1)CCCC3)c1ccco1	6	44*	18	50	13	30	45*	·
Cc1ccc(-c2cc(-c3n[nH]c(=S)n3C)c3ccccc3n2)cc1	5	50*	35	52*	-23	36	48*	59*
Cn1cc(CN(CCO)Cc2cccs2)c(-c2ccccc2F)n1	6	-7	9	2	1	14	·	·
O=C(CNCc1ccccn1)Nc1ccc([N+](=O)[O-])cc1C(=O)Nc1ccccc1F	2	9	28	20	-30	8	·	·
CCN1C(=O)/C(=C\N(C)C)c2ccccc21	-1	2	-10	-1	·	14	·	·
CC(C)Cn1c(SCC(N)=O)nnc1-c1cccc(S(=O)(=O)N2CCOCC2)c1	·	58*	11	1	-21	-16	-6	·
Cc1ccc(C(=O)N2CCc3ccccc32)cc1C	·	·	·	·	-4	·	·	·
Cc1ccccc1-c1noc(-c2ccc(O)cc2)n1	12	48*	21	88*	56	31	62*	73*
N#Cc1nc(Cc2ccccc2)oc1NCc1cccnc1	-4	-9	1	-4	-7	-1	·	·
O=C(Nc1cccc(-c2csc(Nc3ccccc3)n2)c1)c1ccccc1	41	48*	28	54*	-46	33	44*	46*
O=C(Nc1ccc(Cl)cc1C(=O)N1CCCC1)c1cccc([N+](=O)[O-])c1	-6	28	5	31	17	35	·	·

Compound activity: PubChem BioAssay, several laboratories
